Experimental data: PubChem BioAssay (EPA / NIEHS)
Active and inactive are the calls of the source. How the source made its calls: active means hit-call score of the fitted dose curve at least 0.9, where 1 is the maximum; inactive means score below 0.9.

What was measured:
[1] = APR_HepG2_P-H2AX_72hr: Apredica 72-hour HepG2 Assay for H2AX Phosphorylation (AID 2282916); settings: imaging, actives raise or lower the signal;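 further: phospho-histone H2A.x immunostain intensity per cell marking DNA damage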
Outline: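 HepG2; cpd 0.39–200 uM ×10 conc, duplicates; 0.5% DMSO; 72 hr. Fix 3.7% formaldehyde 30 min RT, 0.5% Triton X-100 10 min. Anti-phospho-H2A.x 1:200 + Hoechst 2 ug/mL, 60 min RT; ArrayScan imaging.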

[2] = APR_HepG2_MitoticArrest_72hr: Apredica 72-hour HepG2 Assay for Mitotic Arrest (AID 2282918); settings: high-content imaging, actives raise or lower the signal
Outline: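 Read-out is phospho-histone H3 immunofluorescence with Hoechst nuclear segmentation, imaged at 20x. Human HepG2 liver cells received ten concentrations (0.39–200 uM, final DMSO 0.5% v/v) for 72 hr before fixation. Gain or loss of signal was fitted relative to DMSO.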

[3] = APR_HepG2_MicrotubuleCSK_72hr: Apredica 72-hour HepG2 Assay for Microtubule CSK Stabilty (AID 2282919); settings: HepG2 microtubule cytoskeleton, high-content imaging, actives raise or lower the signal
Outline: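 Read-out is tubulin fluorescence intensity from high-content imaging of HepG2 cells, with nuclei identified by Hoechst 33342. Treatment lasts 72 h at 0.39–200 uM, and curves are fitted bidirectionally against the DMSO negative control.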

[4] = APR_HepG2_P-H2AX_24hr: Apredica 24-hour HepG2 Assay for H2AX Phosphorylation (AID 2282920); settings: high-content imaging, actives raise or lower the signal
Outline: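 HepG2, 24 hr, cpd 0.39–200 uM (10 conc, duplicate), DMSO 0.5% v/v final. Fix 3.7% formaldehyde, Triton X-100 permeabilize, anti-phospho-H2A.x 1:200 + Hoechst 2 ug/mL. Imaged, bidirectional fit vs DMSO.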

[5] = APR_HepG2_StressKinase_72hr: Apredica 72-hour HepG2 Assay for Stress Kinase (AID 2282921); settings: HepG2 stress kinase (phospho-c-Jun) imaging, actives raise or lower the signal
Outline: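 Dose 0.39–200 uM (10 pts, duplicate), 0.5% DMSO; 72 h; fix 3.7% formaldehyde 30 min RT; Triton permeabilize; anti-phospho-c-Jun/Cy3 + Hoechst 60 min RT; image 20x; fit gain/loss vs DMSO.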

[6] = APR_HepG2_StressKinase_24hr: Apredica 24-hour HepG2 Assay for Stress Kinase (AID 2282922); settings: HepG2 stress kinase (phospho-c-Jun) imaging, actives raise or lower the signal
Outline: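 HepG2, 24 hr dosing, 0.39–200 uM in duplicate, 0.5% DMSO; formaldehyde fix (3.7%), 0.5% Triton X-100; anti-phospho-c-Jun + Cy3 secondary, Hoechst counterstain; ArrayScan imaging; bidirectional curve fit vs DMSO baseline.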

[7] = APR_HepG2_p53Act_72hr: Apredica 72-hour HepG2 Assay for p53 Activation (AID 2282923); settings: high-content imaging, actives raise or lower the signal;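 further: average cellular p53 protein immunofluorescence intensity in HepG2 cells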
Outline: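 10-pt conc. 0.39–200 uM, duplicate, 0.5% DMSO; 72 hr exposure; 3.7% formaldehyde fix, 0.5% Triton perm; sheep anti-p53/Cy5 + Hoechst; ArrayScan 20x, 6 images/well; gain/loss fit vs DMSO.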

[8] = APR_HepG2_MitoMass_72hr: Apredica 72-hour HepG2 Assay for Mitochondrial Mass (AID 2282924); settings: high-content imaging, actives raise or lower the signal;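 further: MitoTracker Red CMXRos stain intensity per cell imaged as mitochondrial mass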
Outline: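 HepG2, 72 hr cmpd, 10 conc 0.39–200 uM in dup, DMSO 0.5% v/v. MitoTracker Red CMXRos 250 nM 30 min pre-fix; formaldehyde 3.7% fix 30 min RT. HCS imaging, gain/loss fit vs DMSO.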

[9] = APR_HepG2_NuclearSize_72hr: Apredica 72-hour HepG2 Assay for Nuclear Size (AID 2282925); settings: high-content imaging, actives raise or lower the signal
Outline: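 HepG2; cpd 0.39–200 uM, 10 conc, duplicate; 72 h; DMSO 0.5% v/v; fix 3.7% formaldehyde 30 min RT; Triton permeabilization; Hoechst 2 ug/mL; HCS imaging 20x; nuclear diameter; gain/loss fit vs DMSO.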

[10] = ATG_CRE_CIS: Attagene CIS-FACTORIAL HepG2 Assay for human cAMP Responsive Element (CRE) binding protein 3 (AID 2282926); settings: HepG2 CRE cis-reporter, Attagene multiplexed mRNA; actives raise or lower the signal
Outline: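 Human liver HepG2, transient MRTU transfection, 24 h compound exposure. Total RNA → oligo(dT) RT → PCR → 6-FAM primer extension → HpaI cut → CE. Activity called both directions vs DMSO.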

[11] = biological target: CCAAT/enhancer-binding protein beta (Homo sapiens) (UniProt P17676); test: ATG_C_EBP_CIS: Attagene CIS-FACTORIAL HepG2 Assay for human CCAAT/Enhancer Binding Protein (C/EBP) beta (AID 2282927); settings: HepG2 Attagene cis-factorial transcription factor reporter; actives raise or lower the signal
CCAAT/enhancer-binding protein beta (Homo sapiens), sequence (P17676 whole entry, looked up): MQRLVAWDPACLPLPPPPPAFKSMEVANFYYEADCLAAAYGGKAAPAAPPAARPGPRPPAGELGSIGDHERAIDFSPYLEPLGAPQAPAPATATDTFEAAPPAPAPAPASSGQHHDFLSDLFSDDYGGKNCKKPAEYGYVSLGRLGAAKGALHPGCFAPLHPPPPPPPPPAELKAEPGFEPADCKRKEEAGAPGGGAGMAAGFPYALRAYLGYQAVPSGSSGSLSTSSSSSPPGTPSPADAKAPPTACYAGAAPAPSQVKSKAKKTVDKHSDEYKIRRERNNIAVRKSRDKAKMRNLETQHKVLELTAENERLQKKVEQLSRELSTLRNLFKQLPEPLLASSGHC
Outline: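 Endogenous transcription factor activity in human liver HepG2 cells is inferred from induction of a CEBPB-linked reporter mRNA. Exposure lasts 24 h; activity is fitted in both directions relative to DMSO.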

[12] = ATG_CMV_CIS: Attagene CIS-FACTORIAL HepG2 Assay for human CMV (Internal Marker) (AID 2282928); settings: HepG2 CMV promoter reporter, transcription factor profiling; actives raise or lower the signal;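 further: endpoint acts as a background internal control marker rather than a target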
Outline: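 CMV internal-marker background readout in transiently transfected HepG2 cells bearing cis-regulated reporter units. Reporter mRNA is measured 24 h after dosing by RT-PCR and capillary electrophoresis, with bidirectional fitting against DMSO.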

[13] = ATG_DR4_LXR_CIS: Attagene CIS-FACTORIAL HepG2 Assay for human Liver X Receptor (LXR), DR4 submotif (AID 2282929); settings: HepG2 Attagene DR4 cis-reporter, mRNA transcription; actives raise or lower the signal
Outline: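 The endpoint is DR4-element-driven reporter transcripts after 24 h chemical exposure of transfected HepG2 cells. These were measured via RT-PCR and capillary electrophoresis, and gain or loss of signal was fitted relative to DMSO controls.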

[14] = ATG_AP_1_CIS: Attagene CIS-FACTORIAL HepG2 Assay for human Activator Protein 1 (AP-1) (AID 2282931); settings: HepG2 Attagene cis-factorial AP-1 reporter mRNA; actives raise or lower the signal
Outline: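 Readout is reporter transcript level from endogenous transcription factor activity, quantified by RT-PCR with fluorescent primer extension and capillary electrophoresis. Transiently transfected HepG2 cells, 24 h exposure. Curves fitted both directions versus DMSO.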

[15] = ATG_AP_2_CIS: Attagene CIS-FACTORIAL HepG2 Assay for human Activator Protein 2 (AP-2) (AID 2282932); settings: HepG2 AP-2 cis-reporter, Attagene transcription factor profiling; actives raise or lower the signal
Outline: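 HepG2, transient MRTU transfection, cis-regulated reporters; 24 h compound exposure; RNA isolated, RT-PCR, 6-FAM labelling, HpaI digest, CE fluorescence. DMSO = negative control/baseline, bidirectional fit.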

[16] = ATG_BRE_CIS: Attagene CIS-FACTORIAL HepG2 Assay for human Bone Morphogenetic Protein (BMP) Response Element (BRE) (AID 2282933); settings: HepG2 BMP response element reporter, Attagene transcription factor profiling; actives raise or lower the signal
Outline: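 Transient MRTU transfection of human HepG2 liver cells; 24 h compound treatment; total RNA isolated, reverse-transcribed, PCR-amplified, 6-FAM labelled, HpaI-cut, capillary electrophoresis. DMSO = negative control/baseline, bidirectional fit.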

[17] = biological target: Retinoic acid receptor alpha (Homo sapiens) (UniProt P10276); test: ATG_DR5_RAR_CIS: Attagene CIS-FACTORIAL HepG2 Assay for human Retinoic Acid Receptor Alpha (RARE), DR5 submotif (AID 2282934); settings: HepG2 Attagene cis-factorial RARE DR5 reporter, mRNA; actives raise or lower the signal;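 on AC50: reporter responds to endogenous RAR alpha beta and gamma in HepG2 not RARA alone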
Retinoic acid receptor alpha (Homo sapiens), sequence (P10276 whole entry, looked up): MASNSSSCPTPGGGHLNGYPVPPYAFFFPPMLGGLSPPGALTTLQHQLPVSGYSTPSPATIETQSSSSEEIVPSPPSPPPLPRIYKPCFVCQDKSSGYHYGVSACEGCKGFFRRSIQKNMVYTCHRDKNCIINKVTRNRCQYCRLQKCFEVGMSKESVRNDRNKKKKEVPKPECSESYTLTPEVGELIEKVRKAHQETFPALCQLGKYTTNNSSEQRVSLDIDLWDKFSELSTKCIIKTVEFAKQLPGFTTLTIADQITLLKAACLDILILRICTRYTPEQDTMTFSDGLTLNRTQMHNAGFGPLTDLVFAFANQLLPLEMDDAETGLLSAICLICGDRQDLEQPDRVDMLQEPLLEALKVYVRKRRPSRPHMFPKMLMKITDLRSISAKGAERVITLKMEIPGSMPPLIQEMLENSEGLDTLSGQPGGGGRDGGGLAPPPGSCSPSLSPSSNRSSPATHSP
Outline: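 Transient MRTU transfection of HepG2; 24 h compound treatment; TriZol RNA, oligo(dT) RT, PCR, FAM labelling, capillary electrophoresis. Bidirectional fit vs DMSO. Endogenous TF activity at DR5 RARE.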

[18] = biological target: Transcription factor E2F1 (Homo sapiens) (UniProt Q01094); test: ATG_E2F_CIS: Attagene CIS-FACTORIAL HepG2 Assay for human E2F Transcription Factor 1 (AID 2282935); settings: HepG2 Attagene cis-reporter, E2F reporter RNA transcripts; actives raise or lower the signal
Transcription factor E2F1 (Homo sapiens), sequence (Q01094 whole entry, looked up): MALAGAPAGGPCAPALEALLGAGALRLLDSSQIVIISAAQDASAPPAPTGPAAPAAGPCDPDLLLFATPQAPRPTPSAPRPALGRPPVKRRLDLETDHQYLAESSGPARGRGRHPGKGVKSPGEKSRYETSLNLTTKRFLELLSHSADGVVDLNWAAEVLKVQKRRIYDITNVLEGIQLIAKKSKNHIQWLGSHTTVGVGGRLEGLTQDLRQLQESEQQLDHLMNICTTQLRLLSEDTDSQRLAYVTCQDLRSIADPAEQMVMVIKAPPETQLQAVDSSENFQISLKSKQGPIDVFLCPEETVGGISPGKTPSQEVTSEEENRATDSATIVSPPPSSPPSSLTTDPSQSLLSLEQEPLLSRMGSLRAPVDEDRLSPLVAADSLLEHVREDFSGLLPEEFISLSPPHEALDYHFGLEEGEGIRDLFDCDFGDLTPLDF
Outline: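 Cis-element reporter mRNA induction in transiently transfected HepG2, 24 h exposure. Activity fitted in both directions relative to DMSO negative control.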

[19] = biological target: Aryl hydrocarbon receptor (Homo sapiens) (UniProt P35869); test: ATG_Ahr_CIS: Attagene CIS-FACTORIAL HepG2 Assay for human Aryl Hydrocarbon Receptor (Ahr) (AID 2282930); settings: HepG2 AhR cis-factorial reporter transcription; actives raise or lower the signal
Aryl hydrocarbon receptor (Homo sapiens), sequence (P35869 whole entry, looked up): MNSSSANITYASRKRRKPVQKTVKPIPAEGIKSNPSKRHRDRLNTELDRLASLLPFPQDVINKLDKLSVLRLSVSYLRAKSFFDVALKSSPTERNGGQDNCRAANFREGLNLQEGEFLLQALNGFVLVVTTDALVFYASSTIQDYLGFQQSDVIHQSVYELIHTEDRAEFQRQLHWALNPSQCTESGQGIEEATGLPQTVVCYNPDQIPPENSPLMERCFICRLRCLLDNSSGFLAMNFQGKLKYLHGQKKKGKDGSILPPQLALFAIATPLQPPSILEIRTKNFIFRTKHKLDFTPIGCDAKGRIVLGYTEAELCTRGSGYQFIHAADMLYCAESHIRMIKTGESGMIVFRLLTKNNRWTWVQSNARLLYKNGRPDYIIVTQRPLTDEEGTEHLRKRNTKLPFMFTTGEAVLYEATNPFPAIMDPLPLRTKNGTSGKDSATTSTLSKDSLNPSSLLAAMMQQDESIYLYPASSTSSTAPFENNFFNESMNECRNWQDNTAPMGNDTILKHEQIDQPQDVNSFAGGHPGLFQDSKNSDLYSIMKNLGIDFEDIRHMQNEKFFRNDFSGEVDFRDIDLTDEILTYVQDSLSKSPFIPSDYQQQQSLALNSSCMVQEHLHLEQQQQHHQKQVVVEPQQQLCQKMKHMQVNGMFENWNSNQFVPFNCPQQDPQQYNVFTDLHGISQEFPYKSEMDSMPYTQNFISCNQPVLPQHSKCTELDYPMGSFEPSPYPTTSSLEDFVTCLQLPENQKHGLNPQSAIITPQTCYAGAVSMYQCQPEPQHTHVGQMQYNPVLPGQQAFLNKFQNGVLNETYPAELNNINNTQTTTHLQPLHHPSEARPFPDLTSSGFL
Outline: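 Transient MRTU transfection of HepG2 → 24 h compound exposure → total RNA, oligo(dT) RT → PCR, 6-FAM extension, HpaI cut → CE fluorescence. DMSO = baseline; bidirectional curve fit.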

[20] = APR_HepG2_MitoMembPot_72hr: Apredica 72-hour HepG2 Assay for Mitochondrial Membrane Potential (AID 2282917); settings: imaging, actives raise or lower the signal
Outline: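 Membrane potential read by MitoTracker Red CMXRos (250 nM, 30 min, pre-fixation) fluorescence imaging of HepG2 after 72 hr exposure. Ten concentrations, 0.39–200 uM, duplicate wells, 0.5% DMSO; fitted in both directions against DMSO baseline.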

Measured: AC50

CCCCCCCCCC(=O)O
not listed: [19] | [20]
inactive: all other assays above

COc1cc(C(=O)NC2CCN(C)CC2)ccc1Nc1ncc2c(n1)N(C1CCCC1)CC(F)(F)C(=O)N2C
active: [10] 0.933 µM | [11] 0.472 µM | [14] 5.06 µM | [15] 0.89 µM | [17] 0.51 µM
not listed: [13] | [20]
inactive: all other assays above

O=CCCCC=O
not listed: [17] | [19]
inactive: all other assays above

Cc1cccc2ccccc12
not listed: [20]
inactive: all other assays above

Cc1c2ccccc2c(C)c2c1ccc1ccccc12
active: [1] 21.5 µM | [2] 35.8 µM | [3] 74 µM | [4] 19.8 µM | [5] 6.17 µM | [7] 0.355 µM | [9] 54.7 µM | [12] 33.1 µM | [13] 10.4 µM | [19] 3.38 µM | [14] 25.5 µM | [16] 14.6 µM | [17] 53.3 µM
inactive: [20] | [6] | [8] | [10] | [11] | [15] | [18]

c1ccc(C[n+]2cccc3ccccc32)cc1
active: [1] 20.6 µM | [2] 109 µM | [3] 87 µM | [4] 106 µM | [5] 25.6 µM | [9] 68.9 µM | [12] 100 µM | [19] 69.6 µM | [14] 41.1 µM
not listed: [13]
inactive: all other assays above
